Experiment [1] addresses Rap guanine nucleotide exchange factor 3 (Homo sapiens) (UniProt O95398). Put plainly: Confirmatory qHTS for antagonist of cAMP-regulated guanine nucleotide exchange factor 3 (EPAC1) (AID 1645880).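 For activity, negative = inhibition: plate controls were DMSO only for no effect and full effect of the ATA control for full effect.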 Note: nearly all actives have a fitted effect of over 55% in size. Note: potency is the fitted concentration of half-maximal effect. The settings on record: EPAC1 Rap1B-BODIPY-GDP exchange, fluorescence; activity, negative = inhibition: at 115 µM (top of the series). In short, it runs like this:
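Nucleotide exchange uses 100 nM EPAC1, 250 nM RAP1B-BODIPY-GDP and 50 uM GDP, with compounds in a concentration-titration series. After 5 min at room temperature, fluorescence (480 nm ex/540 nm em) is read every 5 min for 30 min. Data are normalized to control ATA and DMSO.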

The target is the same in experiment [2]. Put plainly: Confirmatory qHTS for agonist of cAMP-regulated guanine nucleotide exchange factor 3 (EPAC1) (AID 1645881; note: nearly all actives have a fitted effect of over 75% in size; note: potency is the fitted concentration of half-maximal effect;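 for activation: EPAC1 catalysed release of BODIPY-GDP from Rap1B seen as fluorescence loss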). (In general: Quantitative high-throughput screening tests each substance at several concentrations.)
The target of experiment [3] is Rap guanine nucleotide exchange factor 4 (Homo sapiens) (UniProt Q8WZA2). Put plainly: Confirmatory qHTS for agonist of cAMP-regulated guanine nucleotide exchange factor 4 (EPAC2) (AID 1645884). For activation: % is set by controls: 0 for no effect and ±100 for the full control effect. Note: nearly all actives have a fitted effect of over 65% in size. Note: potency is the fitted concentration of half-maximal effect.
Rap guanine nucleotide exchange factor 4 (Homo sapiens), sequence (Q8WZA2 whole entry, looked up): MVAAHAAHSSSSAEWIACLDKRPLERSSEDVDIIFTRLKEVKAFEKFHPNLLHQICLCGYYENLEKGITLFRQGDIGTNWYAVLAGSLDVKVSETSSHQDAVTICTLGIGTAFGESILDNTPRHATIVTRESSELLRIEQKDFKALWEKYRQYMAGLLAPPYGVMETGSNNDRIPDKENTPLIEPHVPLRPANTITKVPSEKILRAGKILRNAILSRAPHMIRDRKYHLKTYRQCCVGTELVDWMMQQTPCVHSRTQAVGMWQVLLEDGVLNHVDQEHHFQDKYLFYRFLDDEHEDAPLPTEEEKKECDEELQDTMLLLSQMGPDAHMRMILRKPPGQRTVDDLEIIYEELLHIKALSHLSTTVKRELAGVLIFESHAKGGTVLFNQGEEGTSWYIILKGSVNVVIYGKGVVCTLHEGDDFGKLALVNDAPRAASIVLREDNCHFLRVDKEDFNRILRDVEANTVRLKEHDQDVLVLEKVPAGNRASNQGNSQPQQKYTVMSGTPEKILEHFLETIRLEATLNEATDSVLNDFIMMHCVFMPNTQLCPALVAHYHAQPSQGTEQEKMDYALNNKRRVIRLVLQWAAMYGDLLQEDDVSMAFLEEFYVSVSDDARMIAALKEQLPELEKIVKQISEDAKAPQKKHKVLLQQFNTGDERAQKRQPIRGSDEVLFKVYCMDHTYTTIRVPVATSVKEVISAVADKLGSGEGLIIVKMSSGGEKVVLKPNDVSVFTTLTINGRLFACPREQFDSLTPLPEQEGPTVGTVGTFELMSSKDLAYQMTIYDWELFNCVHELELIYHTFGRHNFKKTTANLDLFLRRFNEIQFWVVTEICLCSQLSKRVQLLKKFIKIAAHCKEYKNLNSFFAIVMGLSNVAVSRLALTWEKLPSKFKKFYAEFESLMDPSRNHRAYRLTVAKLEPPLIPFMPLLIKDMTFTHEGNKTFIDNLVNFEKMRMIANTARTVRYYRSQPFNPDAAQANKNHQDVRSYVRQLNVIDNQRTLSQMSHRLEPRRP
Experiment [4] addresses Rap guanine nucleotide exchange factor 3 (Homo sapiens) (UniProt O95398). Put plainly: Counterscreen qHTS for antagonist of cAMP-regulated guanine nucleotide exchange factor 3 (EPAC1) (AID 1645888).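 Note: fluorescence loss as bound BODIPY-GDP is released from Rap1B; % of control where 0% means no effect.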 In short, it runs like this: (§1)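 Rap1B-BODIPY-GDP 250 nM + GDP 50 uM; cpds 7-pt, final 9.74 nM–152 uM (activator mode) or from 7.32 nM upwards (inhibitor mode); RT; FI 480/540 nm at 5 and 30 min, then ± cAMP, reread.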
(In general: The purpose of a counterscreen is to sort out artefacts and off-target activity.)

For experiment [5] the target is unchanged. Put plainly: Counterscreen qHTS for agonist of cAMP-regulated guanine nucleotide exchange factor 3 (EPAC1) (AID 1645889). For activation: % of control where 0% means no effect. Note: nearly all actives have a fitted effect of over 40% in size. Note: potency is the fitted concentration of half-maximal effect. In short, it runs like this:
as §1

For experiment [6], the target named is DNA polymerase eta (Homo sapiens) (UniProt Q9Y253). Put plainly: qHTS for Inhibitors of Polymerase Eta: Confirmatory Assay for Cherry-picked Compounds (AID 720502). Note: potency is the fitted concentration of half-maximal effect. The following applies: Pol eta primer extension, TAMRA/BHQ fluorescence, 10 min. In short, it runs like this:
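Pol eta 10 nM; substrate 50 nM final (unlabeled primer, TAMRA reporter, BHQ-2 template); preincub. 15 min RT; reads t=0 and t=10 min at ex525/em598.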

Experiment [7] has as its target Lysosomal acid glucosylceramidase (Homo sapiens) (UniProt P04062). The experiment in a line: Glucocerebrosidase-p2 (AID 348; in the data active = potency below about 10 µM; note: potency is the fitted concentration of half-maximal effect). The settings on record: purified GBA, blue fluorogenic substrate, 40 min. In short, it runs like this:
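Compounds titrated from 0.6 nM upwards against 0.2 nM enzyme in pH 5.9 citric acid/KH2PO4, taurocholate, tween-20; blue fluorogenic substrate 80 uM, 40 min room temperature, stopped and read Ex 365/Em 440 for AC50.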

Experiment [8] in a line: AP1 Signaling Pathway (AID 357; active = well fitted curve in either direction with a large enough effect, not every such curve was filed as active;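 note: ME-180 reporter cells stimulated with EGF at its EC50 level; % is set by controls: 0 for no effect and ±100 for the full control effect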). The following applies: ME-180 AP-1-bla reporter, EGF-induced, beta-lactamase ratio, 5 h; at 7.69 µM (top of the series) unless noted. Put shortly: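 A ratiometric CCF4 readout (405 nm excitation; 460 and 530 nm emission) quantified AP-1-driven beta-lactamase in ME-180 cells after 5 h with compound and EC50 EGF; AC50 values were derived for activators and inhibitors.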

A short description of experiment [9]: Stat Signaling Pathway (AID 446; active = well fitted curve in either direction with a large enough effect, not every such curve was filed as active;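 note: ME-180 cervical cancer cells given 40 pM IL-6 alongside compound; SIE-controlled beta-lactamase reporter measured as 460/530 nm FRET emission ratio; % is set by controls: 0 for no effect and ±100 for the full control effect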). Put shortly: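 ME-180 SIE-bla cells; overnight plating; cpd + IL-6 40 pM, 5 h, 37 C; LiveBLAzer 2.5 h RT; 460/530 nm emission ratio. Normalized to 300 pM IL-6 and 125 nM JAK inhibitor controls.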
For experiment [10], the target named is Glucocorticoid receptor (Homo sapiens) (UniProt P04150). Put plainly: GR-GFP Redistribution (AID 450;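 active = compounds whose dose series gives a full or clear partial fitted curve of increased nuclear translocation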; note: potency is the fitted concentration of half-maximal effect). The settings on record: U2OS GR-GFP nuclear translocation, laser cytometry, 2 h.
Glucocorticoid receptor (Homo sapiens), sequence (P04150 whole entry, looked up): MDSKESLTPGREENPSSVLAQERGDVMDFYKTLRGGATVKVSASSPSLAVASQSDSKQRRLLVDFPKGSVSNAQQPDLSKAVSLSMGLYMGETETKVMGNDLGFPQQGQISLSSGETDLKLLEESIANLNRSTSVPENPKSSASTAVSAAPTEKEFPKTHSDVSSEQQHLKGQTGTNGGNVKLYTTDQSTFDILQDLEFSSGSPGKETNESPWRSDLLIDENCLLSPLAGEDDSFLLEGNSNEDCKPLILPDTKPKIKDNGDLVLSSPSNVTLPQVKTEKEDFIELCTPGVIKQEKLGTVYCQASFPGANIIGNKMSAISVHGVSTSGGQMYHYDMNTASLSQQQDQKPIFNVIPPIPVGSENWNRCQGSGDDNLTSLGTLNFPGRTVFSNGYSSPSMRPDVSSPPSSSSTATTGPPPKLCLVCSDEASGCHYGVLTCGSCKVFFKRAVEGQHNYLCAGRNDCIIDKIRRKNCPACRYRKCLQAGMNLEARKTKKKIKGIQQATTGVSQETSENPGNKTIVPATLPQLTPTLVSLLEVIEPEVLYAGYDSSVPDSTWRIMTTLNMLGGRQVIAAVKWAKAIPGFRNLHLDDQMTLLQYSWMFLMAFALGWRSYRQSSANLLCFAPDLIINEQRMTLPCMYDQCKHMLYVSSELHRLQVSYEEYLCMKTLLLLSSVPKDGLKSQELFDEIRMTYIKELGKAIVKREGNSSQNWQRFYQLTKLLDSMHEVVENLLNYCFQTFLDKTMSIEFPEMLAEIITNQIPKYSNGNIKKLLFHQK
Experiment [11] has the same target. The experiment in a line: GR-EFC Redistribution (AID 451; calls by dose curve; note: potency is the fitted concentration of half-maximal effect). The settings on record: CHO-K1 GR-EFC translocation, beta-gal luminescence, 2 h. Put shortly:
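Translocation of GR-ED fusion to nuclear EA restores b-gal, read by luminescence after 1 h room-temperature detection. Engineered CHO-K1 biosensor cells, 1,000/well, exposed 2 h at 37 C to titrations up to 46 uM final.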

Experiment [12] deals with Mitogen-activated protein kinase 10 (Mus musculus) (UniProt Q61831). The experiment in a line: JNK3 AlphaScreen Assay (AID 530; active = well fitted curve in either direction with a large enough effect, not every such curve was filed as active;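 note: kinase came from lysate of stimulated human HepG2 cells; signal reports phosphorylation of biotinylated GST-cJun 1-79 at Ser73 with 10 µM ATP; % is set by controls: 0 for no effect and ±100 for the full control effect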). In short, it runs like this: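 Room-temperature AlphaScreen kinase assay; pre-activated HepG2 lysate as JNK3 source, biotin-GST-cJun(1-79) substrate, 10 uM ATP, compound 15 min preincubation.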
In general terms: Bead proximity is the source of the signal in Alpha formats.

Experiment [13] concerns the target 3',5'-cyclic-AMP phosphodiesterase 4B (Homo sapiens) (UniProt Q07343). The experiment in a line: qHTS Assay for Inhibitors of PDE-IV (AID 607; active = well fitted activation curve with a large enough effect in the main read-out, with a control signal flat, not every such curve was filed as active; note: % of control where 0% means no effect). In short, it runs like this: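 ACTOne HEK293 cells carry a modified cAMP-gated CNG channel and express endogenous PDE4; plated 1000 cells/well, compounds up to 22.9 uM final. Membrane-potential dye fluorescence (ex 535/em 590) was read; parental cells received 10 uM forskolin + 100 uM RO 20-1724.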

The nature of experiment [14]: qHTS for Inhibitors of the vitamin D receptor (VDR): Hit Validation using a Texas Red Assay (AID 602201). Note: potency is the fitted concentration of half-maximal effect. Put shortly: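 After a 2-hour room-temperature incubation, polarization of Texas-Red emission was read (Ex 595 nm/Em 615 nm). Final mix contained 7 nM Texas Red, 1.5 uM VDR-LBD and LG19078.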
The target of experiment [15] is Tumor susceptibility gene 101 protein (Homo sapiens) (UniProt Q99816). Put plainly: qHTS Assay for Iinhibitors of HIV-1 Budding by Blocking the Interaction of PTAP/TSG101: Hit Validation (AID 651600). Note: potency is the fitted concentration of half-maximal effect; nearly all actives have a fitted effect of over 70% in size. Put shortly:
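Measuring PTAP–Tsg101 interaction by FP: protein at 10 uM and fluorescent peptide at 50 nM (final), buffer 10 mM HEPES pH 7.5 with 0.15 M NaCl, 3 mM EDTA, 0.1 mM TCEP, 0.01% Tween 20; 20 min incubation, r.t.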

Structures are written as SMILES. A number with no mark means an inactive call. Results filed as inconclusive are left out. The list shows a part of the results. Activity calls are given as the source filed them. Unless noted, calls come from the whole dose curve; as a rule, active = well fitted curve in the direction sought with a large enough effect; inconclusive = small, poorly fitted or top-dose-only effect, or another doubt; inactive = no such curve, though single readings can be large; an effect the other way counts as inactive or inconclusive. Where only a bound is given, the exact number is not on record here.

Rap guanine nucleotide exchange factor 3 (Homo sapiens), sequence (O95398 whole entry, looked up): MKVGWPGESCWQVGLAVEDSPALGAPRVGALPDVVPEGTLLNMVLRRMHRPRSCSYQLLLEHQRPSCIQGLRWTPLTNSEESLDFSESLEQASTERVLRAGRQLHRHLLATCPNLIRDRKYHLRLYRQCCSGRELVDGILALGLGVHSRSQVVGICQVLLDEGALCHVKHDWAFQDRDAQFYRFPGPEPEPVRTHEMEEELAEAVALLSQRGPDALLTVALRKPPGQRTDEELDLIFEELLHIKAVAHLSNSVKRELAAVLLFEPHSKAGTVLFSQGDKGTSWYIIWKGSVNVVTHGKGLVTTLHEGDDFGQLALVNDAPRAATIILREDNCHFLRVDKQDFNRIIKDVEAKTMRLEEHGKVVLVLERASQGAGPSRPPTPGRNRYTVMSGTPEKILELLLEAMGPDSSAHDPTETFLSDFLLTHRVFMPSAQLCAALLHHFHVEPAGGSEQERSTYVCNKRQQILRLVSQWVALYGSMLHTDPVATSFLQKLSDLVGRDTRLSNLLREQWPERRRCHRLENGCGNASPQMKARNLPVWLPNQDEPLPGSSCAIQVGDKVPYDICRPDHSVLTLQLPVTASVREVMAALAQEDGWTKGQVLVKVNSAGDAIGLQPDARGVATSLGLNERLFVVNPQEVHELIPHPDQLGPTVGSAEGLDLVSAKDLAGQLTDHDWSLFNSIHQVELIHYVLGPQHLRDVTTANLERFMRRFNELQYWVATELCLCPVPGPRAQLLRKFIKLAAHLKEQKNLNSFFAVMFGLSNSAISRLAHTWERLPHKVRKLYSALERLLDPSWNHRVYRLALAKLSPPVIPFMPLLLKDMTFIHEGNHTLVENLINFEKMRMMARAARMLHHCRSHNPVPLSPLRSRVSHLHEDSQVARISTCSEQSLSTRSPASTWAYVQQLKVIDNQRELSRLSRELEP
Lysosomal acid glucosylceramidase (Homo sapiens), sequence (P04062 whole entry, looked up): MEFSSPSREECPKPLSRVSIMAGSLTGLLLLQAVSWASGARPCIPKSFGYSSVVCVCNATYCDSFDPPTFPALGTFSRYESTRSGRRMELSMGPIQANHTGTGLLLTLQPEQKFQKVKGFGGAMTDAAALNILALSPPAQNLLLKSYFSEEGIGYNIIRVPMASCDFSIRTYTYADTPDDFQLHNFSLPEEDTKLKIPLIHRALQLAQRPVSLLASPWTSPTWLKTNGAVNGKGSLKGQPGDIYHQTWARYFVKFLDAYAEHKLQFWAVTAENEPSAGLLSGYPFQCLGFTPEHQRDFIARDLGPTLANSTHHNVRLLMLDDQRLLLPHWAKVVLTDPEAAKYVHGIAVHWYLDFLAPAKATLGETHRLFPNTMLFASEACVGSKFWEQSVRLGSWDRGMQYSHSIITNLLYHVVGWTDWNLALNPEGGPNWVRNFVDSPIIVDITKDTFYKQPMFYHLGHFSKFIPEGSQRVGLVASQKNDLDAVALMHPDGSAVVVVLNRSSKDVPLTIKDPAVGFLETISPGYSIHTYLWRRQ
3',5'-cyclic-AMP phosphodiesterase 4B (Homo sapiens), sequence (Q07343 whole entry, looked up): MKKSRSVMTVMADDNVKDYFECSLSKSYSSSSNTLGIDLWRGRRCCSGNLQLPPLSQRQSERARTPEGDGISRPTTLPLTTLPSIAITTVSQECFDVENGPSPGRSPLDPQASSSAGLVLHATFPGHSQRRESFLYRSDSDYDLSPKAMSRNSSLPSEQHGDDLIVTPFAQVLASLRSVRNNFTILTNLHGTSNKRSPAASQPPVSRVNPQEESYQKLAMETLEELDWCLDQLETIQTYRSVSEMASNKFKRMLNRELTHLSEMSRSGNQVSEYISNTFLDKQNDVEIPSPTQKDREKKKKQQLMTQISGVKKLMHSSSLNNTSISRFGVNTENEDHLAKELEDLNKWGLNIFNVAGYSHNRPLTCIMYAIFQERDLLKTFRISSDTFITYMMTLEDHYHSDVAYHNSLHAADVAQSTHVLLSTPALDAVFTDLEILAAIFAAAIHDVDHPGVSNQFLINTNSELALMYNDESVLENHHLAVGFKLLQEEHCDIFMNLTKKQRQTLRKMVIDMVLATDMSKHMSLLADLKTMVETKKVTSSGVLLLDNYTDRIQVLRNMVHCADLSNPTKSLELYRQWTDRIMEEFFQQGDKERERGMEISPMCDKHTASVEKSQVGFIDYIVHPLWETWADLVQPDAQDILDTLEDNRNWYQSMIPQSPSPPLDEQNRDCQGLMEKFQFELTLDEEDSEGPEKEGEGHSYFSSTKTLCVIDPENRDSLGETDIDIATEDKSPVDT
Tumor susceptibility gene 101 protein (Homo sapiens), sequence (Q99816 whole entry, looked up): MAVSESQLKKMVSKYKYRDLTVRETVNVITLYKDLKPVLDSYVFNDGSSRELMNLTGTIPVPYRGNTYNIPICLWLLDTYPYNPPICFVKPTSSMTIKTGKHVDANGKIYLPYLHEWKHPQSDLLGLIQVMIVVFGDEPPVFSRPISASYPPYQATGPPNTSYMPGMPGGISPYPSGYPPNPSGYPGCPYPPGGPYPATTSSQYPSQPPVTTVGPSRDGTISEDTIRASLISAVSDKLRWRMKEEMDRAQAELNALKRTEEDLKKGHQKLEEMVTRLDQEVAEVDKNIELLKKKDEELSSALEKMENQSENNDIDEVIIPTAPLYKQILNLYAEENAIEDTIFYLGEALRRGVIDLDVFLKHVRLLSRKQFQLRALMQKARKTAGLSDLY

Regarding `Cc1cc(C)nc(SCC(=O)c2ccc(Cl)cc2)n1`, the Potency entry in experiment [1], in experiment [2], in experiment [3], in experiment [4] and in experiment [5] was “inactive” each time.
On to `COc1ccc(OC)c(NC(=O)C2(C)CCN2Cc2ccsc2)c1` (centres undefined), for which the Potency entry in experiment [1], in [2], in experiment [3], in experiment [4] and in experiment [5] was “inactive” throughout.
As for `O=[N+]([O-])c1cc(/C=N/O)ccc1Oc1ccccc1Cl`, the Potency entry in [1], in [2], in experiment [3], in [4] and in [5] was “inactive” throughout.
For the compound `N#C/C(=C/c1ccc(N2CCCCC2)o1)C(=O)Nc1ccc(Cl)cc1`, the Potency entry in experiment [1] and in [4] was “inactive” each time. Moreover, the results for the Potency in [2], in [3] and in experiment [5] were 17.8 µM (active), 100 µM (active) and 12.6 µM (active), respectively.
In the case of `CCOC(=O)C1(Cc2ccccc2)C(=O)Nc2ccccc21` (centres undefined), the Potency result in [1] and in [2] was “inactive” each time. Moreover, the activation is 2.58% [at 17.1 µM, percent relative to cAMP agonist control] in experiment [3] and 32.7% [at 30.8 µM] in [5].
As to `CC(C)(C)NC(=O)C(c1ccc(C(F)(F)F)cc1)n1c(=O)c(-c2ccco2)nc2ccccc21` (centres undefined), in experiment [1], the Potency was 75.7 µM (active). Further, the Potency entry in [2], in [3] and in experiment [5] was “inactive” in each case.
For `Cc1cc(C(=O)N/N=C/c2ccc(O)c([N+](=O)[O-])c2)c(C)n1-c1ccc(F)cc1`, the Potency in experiment [6] is 75.7 µM (active); in experiment [1] it was 42.6 µM (active). The Potency entry in experiment [2], in [3], in [4] and in [5] was “inactive” in each case.
`C[C@@H]1CN([C@@H](C)CO)C(=O)Cc2cc(NC(=O)C3CCCCC3)ccc2O[C@H]1CN(C)S(=O)(=O)c1ccccc1`: the Potency result in experiment [1], in experiment [2], in experiment [3] and in experiment [5] was “inactive” in each case.
With `COc1ncc2nc(-c3ccccc3)c(=O)n(Cc3cccs3)c2n1`, the Potency in experiment [7] was above 11.4 µM; in [10], above 9.22 µM; in [11] it was above 46 µM. In addition, the activity change, negative = inhibition in [8] is 3.51%. The outcome in experiment [9] was inactive. The Potency result in [12], in experiment [13], in [1], in experiment [2] and in experiment [3] was “inactive” throughout.
With `O=C1ON=C(c2ccccc2)/C1=C/c1ccc(-c2ccccc2[N+](=O)[O-])o1`, the Potency is 4.47 µM (active) in [14] and 37.9 µM (active) in experiment [1]. Moreover, the Potency entry in experiment [2], in [3] and in experiment [4] was “inactive” each time.
Consider `CCOC(=O)/C(C#N)=C\c1ccc(N2CCN(C/C=C/c3ccccc3)CC2)cc1`, for which the Potency in experiment [15] was 20.6 µM (active); in [2] it was 79.4 µM (active); in [3] it was 100 µM (active); in experiment [5], 70.8 µM (active). Further, the Potency entry in experiment [1] and in experiment [4] was “inactive” in each case.

Source of the values: PubChem BioAssay (NCATS).
